In PubChem BioAssay (Tox21):
Records with an inconclusive call do not appear. The source made the active and inactive calls. Unless noted, the call rests on the fitted dose curve; in most records, active means well fitted curve in the direction sought with a large enough effect in the repeat runs; inconclusive means weak or mixed curves; inactive means no such curve, though single readings can be large; an effect the other way counts as inactive or inconclusive. Positions of bridges follow the written chain, without caps; N, C: chain ends. Non-standard residues stand in square brackets, D forms with d. Residues, ends and D or L forms follow the SMILES beside them. hArg = N=C(N)NCCCC[C@H](N)C(=O)O; Mpa = O=C(O)CCS

Assays:
[1] = qHTS RealTime-Glo MT Cell Viability Assay in HEK293 cells - 24 hour (AID 1224886); further: top concentration of the series differs between compounds; nearly all actives have a fitted effect of over 50% in size
How it was run: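 Assay medium contained NanoLuc luciferase plus cell-permeant prosubstrate, added with HEK293 cells at 600 cells/well. After 5 h at 37 C/5% CO2 compounds were added; plates stayed at 37 C for 40 h with serial luminescence reads.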

[2] = qHTS RealTime-Glo MT Cell Viability Assay in HEK293 cells - 8 hour (AID 1224887); further: top concentration of the series differs between compounds; nearly all actives have a fitted effect of over 50% in size
How it was run: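 Luminescence, which tracks viable cell number through reduction of the prosubstrate to a NanoLuc substrate, was read over continuous 37 C culture. Cells (600/well) were premixed with reagent and rested 5 h before 23 nL of compound in DMSO was pinned.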

[3] = A CellTox Green Cytotoxicity Assay to monitor cytotoxicity in HEK293 cells - 16 hour (AID 1224888); further: nearly all actives have a fitted effect of over 35% in size
How it was run: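 Fluorescence from a DNA-binding dye excluded by viable cells was measured repeatedly in the same HEK293 wells (600 cells/well) during continuous compound exposure at 37 C. Each assay gives one read point: 0, 8, 16, 24, 32 or 40 h.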

[4] = qHTS RealTime-Glo MT Cell Viability Assay in HepG2 cells - 0 hour (AID 1224889); further: nearly all actives have a fitted effect of over 50% in size
How it was run: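 qHTS, HepG2, 600 cells/well, RealTime-Glo (NanoLuc + prosubstrate) added with cells; 5 h preincubation; DMSO compound addition; 37 C; luminescence at 0/8/16/24/32/40 h.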

[5] = A CellTox Green Cytotoxicity Assay to monitor cytotoxicity in HepG2 cells - 8 hour (AID 1224890); further: nearly all actives have a fitted effect of over 45% in size
How it was run: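 Real-time cytotoxicity: fluorescence of a cell-impermeant cyanine dye binding DNA of dead HepG2 cells, measured repeatedly (0–40 h) during compound exposure at 37 C. Cells seeded 600/well with reagent, dosed after 5 h.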

[6] = qHTS assay to identify small molecule antagonists of the estrogen receptor alpha (ER-alpha) signaling pathway using the BG1 cell line in the presence of 0.1 nM 17-beta-estradiol - cell viability counter screen (AID 1259241); further: nearly all actives have a fitted effect of over 40% in size
How it was run: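 VM7Luc4E2, 4,000 cells/well, phenol red-free medium + 10% charcoal-stripped FBS; 24 hr plating; cpd + 0.1 nM E2 final, 22 hr 37C/5% CO2; CellTiter-Fluor 30 min, fluorescence.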

[7] = qHTS assay to identify small molecule antagonists of the androgen receptor (AR) signaling pathway using the MDA cell line in the presence of 0.5 nM R1881 - cell viability counter screen (AID 1259242); further: nearly all actives have a fitted effect of over 45% in size
How it was run: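 Live-cell protease activity was measured by CellTiter-Fluor fluorescence after 30 min. Before that, MDA-kb2 MMTV-luciferase cells had 16 hr at 37C without CO2, exposed to test compounds and 0.5 nM R1881 final.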

[8] = target: Androgen receptor (Homo sapiens) (UniProt P10275); experiment: qHTS assay to identify small molecule antagonists of the androgen receptor (AR) signaling pathway using the MDA cell line in the presence of 0.5 nM R1881 (AID 1259243); further: nearly all actives have a fitted effect of over 50% in size
Chain of Androgen receptor (Homo sapiens) (P10275 whole entry, looked up): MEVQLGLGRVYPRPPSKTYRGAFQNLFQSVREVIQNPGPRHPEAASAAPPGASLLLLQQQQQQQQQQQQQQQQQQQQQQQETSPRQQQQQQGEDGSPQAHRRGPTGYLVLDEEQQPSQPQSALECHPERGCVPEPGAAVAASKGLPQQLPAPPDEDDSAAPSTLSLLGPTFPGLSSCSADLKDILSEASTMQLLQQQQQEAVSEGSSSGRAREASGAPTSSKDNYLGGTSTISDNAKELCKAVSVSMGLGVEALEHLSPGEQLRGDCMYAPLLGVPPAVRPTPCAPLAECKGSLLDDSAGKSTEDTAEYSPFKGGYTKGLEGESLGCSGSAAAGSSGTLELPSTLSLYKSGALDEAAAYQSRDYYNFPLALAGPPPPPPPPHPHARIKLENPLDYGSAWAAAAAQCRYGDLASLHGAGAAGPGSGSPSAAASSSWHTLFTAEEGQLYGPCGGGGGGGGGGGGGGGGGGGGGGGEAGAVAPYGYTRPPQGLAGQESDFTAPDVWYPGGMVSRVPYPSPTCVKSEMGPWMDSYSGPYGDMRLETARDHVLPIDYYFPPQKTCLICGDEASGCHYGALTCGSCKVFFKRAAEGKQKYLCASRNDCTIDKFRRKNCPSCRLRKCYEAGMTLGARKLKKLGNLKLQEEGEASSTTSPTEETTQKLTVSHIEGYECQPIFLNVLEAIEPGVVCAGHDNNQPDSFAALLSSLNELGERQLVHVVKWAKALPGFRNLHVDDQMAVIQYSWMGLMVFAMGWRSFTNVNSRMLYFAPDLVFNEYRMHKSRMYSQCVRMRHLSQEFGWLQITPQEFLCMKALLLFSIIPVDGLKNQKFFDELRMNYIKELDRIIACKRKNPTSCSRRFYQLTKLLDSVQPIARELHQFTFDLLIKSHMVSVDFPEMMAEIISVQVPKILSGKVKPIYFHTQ
How it was run: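 Luminescent reporter readout (ONE-Glo, 30 min, room temperature) after 16 hr co-treatment of MDA-kb2 cells with test compounds and 0.5 nM R1881 final, at 37C without CO2. The MMTV-driven luciferase responds to both AR and GR.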

[9] = target: Estrogen receptor (Homo sapiens) (UniProt P03372); experiment: qHTS assay to identify small molecule antagonists of the estrogen receptor alpha (ER-alpha) signaling pathway using the BG1 cell line in the presence of 0.1 nM 17-beta-estradiol (AID 1259244); further: nearly all actives have a fitted effect of over 50% in size
Chain of Estrogen receptor (Homo sapiens) (P03372 whole entry, looked up): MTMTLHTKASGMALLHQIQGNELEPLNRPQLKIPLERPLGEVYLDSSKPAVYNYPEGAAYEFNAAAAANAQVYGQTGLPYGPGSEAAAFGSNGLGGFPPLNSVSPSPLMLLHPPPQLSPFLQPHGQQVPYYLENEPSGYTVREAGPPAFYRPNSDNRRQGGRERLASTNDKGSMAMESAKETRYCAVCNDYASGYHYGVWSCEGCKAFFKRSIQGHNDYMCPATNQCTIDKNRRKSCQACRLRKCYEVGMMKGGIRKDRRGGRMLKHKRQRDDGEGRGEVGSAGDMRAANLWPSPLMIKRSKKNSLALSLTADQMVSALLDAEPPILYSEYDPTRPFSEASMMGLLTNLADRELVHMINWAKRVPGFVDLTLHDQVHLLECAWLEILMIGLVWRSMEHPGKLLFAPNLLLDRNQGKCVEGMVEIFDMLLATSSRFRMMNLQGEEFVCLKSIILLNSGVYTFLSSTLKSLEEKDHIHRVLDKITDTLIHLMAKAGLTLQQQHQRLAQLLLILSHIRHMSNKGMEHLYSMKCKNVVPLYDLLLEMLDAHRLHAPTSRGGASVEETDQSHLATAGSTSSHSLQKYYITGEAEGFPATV
How it was run: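 Luciferase luminescence (ONE-Glo, 30 min at room temperature) was read after 22 hr at 37C exposure to compounds plus 17beta-estradiol at 0.1 nM final. Cells were VM7Luc4E2 with endogenous ER-alpha and an ERE-driven luciferase, pre-cultured 5 days in hormone-depleted medium.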

[10] = qHTS assay to identify small molecule HDAC inhibitors (AID 1259364); further: top concentration of the series differs between compounds; nearly all actives have a fitted effect of over 45% in size
How it was run: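 Luminescence read after 30 min room-temperature HDAC-Glo incubation measures cellular class I/II HDAC activity. Compounds were applied for 2 hr at 37 C to HCT-116 wild-type cells seeded the day before.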

[11] = qHTS assay to identify small molecule agonists of the sonic hedgehog signaling (Shh) pathway - cell viability counter screen (AID 1259366); further: nearly all actives have a fitted effect of over 50% in size
How it was run: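 Cytotoxicity counter screen run in the same wells as the Shh reporter assay. NIH/3T3 cells carrying a Gli1 response element–driven luciferase were treated with DMSO-dissolved compounds for 24hr, and live-cell protease activity was measured with CellTiter-Fluor.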

[12] = qHTS assay to identify small molecule antagonists of the sonic hedgehog signaling (Shh) pathway - cell viability counter screen (AID 1259367); further: nearly all actives have a fitted effect of over 55% in size
How it was run: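 Viability was read by CellTiter-Fluor fluorescence in the same wells, reagent added 23 hr into compound treatment and incubated 1 hr at 37C. The 3T3 Gli1-Luc reporter cells (2,000/well) received conditioned medium after compound and ran 24 hr.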

[13] = qHTS assay to identify small molecule agonists of the sonic hedgehog signaling (Shh) pathway (AID 1259368; calls by dose curve;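 further: NIH/3T3-derived 3T3Gli1-Luc cells carrying a stable Gli1-driven firefly luciferase reporter; series mostly up to about 92 µM; nearly all actives have a fitted effect of over 15% in size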)
How it was run: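 Luminescence was read after 30 min at room temperature with luciferase reagent. Before that, 3T3Gli1-Luc cells (NIH/3T3 clone, stable Gli1-Luc reporter; 2,000/well) were exposed to compounds for 24 hr at 37C, 5% CO2, compounds being added 4 hr post-plating.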

[14] = qHTS assay to identify small molecule antagonists of the sonic hedgehog signaling (Shh) pathway (AID 1259369; calls by dose curve; further: nearly all actives have a fitted effect of over 45% in size)
How it was run: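 Antagonist mode: compound added to 3T3 Gli1-Luc cells followed by conditioned-medium stimulation, 24 h at 37 C, 5% CO2. Inhibition taken as loss of Gli1-driven luciferase luminescence.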

[15] = target: Estrogen receptor beta (Homo sapiens) (UniProt Q92731); experiment: qHTS assay to identify small molecule antagonists of the estrogen receptor beta (ER-beta) signaling pathway (AID 1259378; active means well fitted inhibition curve with a large enough effect in the signal ratio in the repeat runs, not every such curve was filed as active; the % refers to the signal ratio)
Chain of Estrogen receptor beta (Homo sapiens) (Q92731 whole entry, looked up): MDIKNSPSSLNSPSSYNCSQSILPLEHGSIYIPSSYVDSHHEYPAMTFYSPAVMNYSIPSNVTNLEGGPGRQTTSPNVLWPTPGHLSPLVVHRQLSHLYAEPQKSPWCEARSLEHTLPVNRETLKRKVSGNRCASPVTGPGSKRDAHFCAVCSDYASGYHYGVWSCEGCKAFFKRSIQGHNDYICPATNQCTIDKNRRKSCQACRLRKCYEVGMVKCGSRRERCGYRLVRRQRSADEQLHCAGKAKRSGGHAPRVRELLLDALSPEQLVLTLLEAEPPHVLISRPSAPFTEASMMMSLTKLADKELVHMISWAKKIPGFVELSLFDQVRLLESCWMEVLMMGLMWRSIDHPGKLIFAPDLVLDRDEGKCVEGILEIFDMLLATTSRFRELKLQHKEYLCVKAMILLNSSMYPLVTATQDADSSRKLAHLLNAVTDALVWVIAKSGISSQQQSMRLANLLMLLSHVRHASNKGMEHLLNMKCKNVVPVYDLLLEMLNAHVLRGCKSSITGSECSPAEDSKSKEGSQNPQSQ
How it was run: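 Antagonist mode: compounds added to beta-lactamase reporter HEK293T ER-beta-UAS cells stimulated with E2 (1nM final), 16 hr at 37C. LiveBLAzer B/G FRET substrate, 2 hours room temperature, fluorescence read-out.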

[16] = qHTS assay to identify small molecule agonists of the androgen receptor (AR) signaling pathway in the presence of an antagonist - cell viability counter screen (AID 1259379);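 further: MDA-kb2 human breast cancer cells carrying an MMTV luciferase reporter; series mostly up to about 92 µM; nearly all actives have a fitted effect of over 25% in size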
How it was run: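 Cytotoxicity counter-screen run in the same wells as the nilutamide-challenged (3.0 µM final) AR agonist assay in MDA-kb2 cells. Compounds tested at 15 concentrations for 16 h, 37 °C without CO2; CellTiter-Fluor fluorescence read.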

[17] = qHTS assay to identify small molecule agonists of the estrogen receptor beta (ER-beta) signaling pathway - cell viability counter screen (AID 1259380); further: nearly all actives have a fitted effect of over 30% in size
How it was run: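 Cell viability counter screen: CellTiter-Glo luminescence (30 min, room temperature) measured in the same wells as the beta-lactamase readout, after 16 hr compound exposure at 37C of ER-beta-bla HEK293T cells in 2% charcoal-stripped FBS medium.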

[18] = qHTS assay to identify small molecule HDAC inhibitors - cell viability counter screen (AID 1259365)
How it was run: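 Luminescence from CellTiter-Glo, developed 30min at room temperature, reports viability of wild-type HCT-116 cells treated 2hr with compounds at 37 C and 5% CO2 after overnight plating.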

[19] = target: Estrogen receptor beta (Homo sapiens) (UniProt Q92731); experiment: qHTS assay to identify small molecule agonists of the estrogen receptor beta (ER-beta) signaling pathway (AID 1259377; active means well fitted activation curve with a large enough effect in the signal ratio in the repeat runs, not every such curve was filed as active; the % refers to the signal ratio)
How it was run: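 HEK293T ER-beta-UAS-bla; 2% charcoal-stripped FBS; cells pre-incubated 6 hr, compound 16 hr, 37C/5% CO2; LiveBLAzer B/G FRET substrate 2 h RT; fluorescence intensity read.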

[20] = qHTS assay to identify small molecule phospholipidosis (PLD) inducers (AID 1259344; active means well fitted curve in the direction sought with a large enough effect; an effect the other way counts as inactive or inconclusive)
How it was run: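 Phospholipid accumulation was scored by imaging: fixed, Hoechst-counterstained HepG2 cells stained with LipidTOX Red after 24 h compound exposure at 37 C. Read-outs were pit count and pit intensity per well or per cell, with amiodarone and DMSO controls.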
On the % scale 0 is the no-effect control and ±100 the full control effect.

Cc1ccc(C(=O)O)cc1[N+](=O)[O-]
inactive: Potency [1] | Potency [2] | Potency [3] | Potency [4] | Potency [5] | outcome [6] | outcome [7] | Potency [8] | outcome [9] | Potency [10] | outcome [11] | outcome [12] | outcome [13] | Potency [14] | Potency [15] | outcome [16] | outcome [17]

CCOc1ccccc1OCC1CNCCO1 (stereo not drawn)
inactive: Potency [1] | Potency [2] | Potency [3] | Potency [4] | Potency [5] | outcome [6] | outcome [7] | Potency [8] | outcome [9] | Potency [10] | outcome [18] | outcome [11] | outcome [12] | outcome [13] | Potency [14] | Potency [19] | Potency [15] | outcome [16] | outcome [17]

CCNC(=O)NCc1cccc(Cl)c1
inactive: Potency [1] | Potency [2] | Potency [3] | Potency [4] | Potency [5] | outcome [6] | outcome [7] | outcome [9] | outcome [20] | outcome [18] | outcome [11] | outcome [12] | outcome [13] | Potency [14] | outcome [16]

Cc1c(C(=O)c2c[nH]n(C)c2=O)ccc(S(C)(=O)=O)c1C1=NOCC1
inactive: Potency [1] | Potency [2] | Potency [3] | Potency [4] | Potency [5] | outcome [6] | outcome [7] | Potency [8] | outcome [9] | Potency [10] | outcome [18] | outcome [12] | outcome [13] | Potency [14] | Potency [19] | Potency [15] | outcome [16] | outcome [17]

NC(=O)[C@@H]1CSSCCC(=O)N[C@@H](CCCCN=C(N)N)C(=O)NCC(=O)N[C@@H](CC(=O)O)C(=O)N[C@@H](Cc2c[nH]c3ccccc23)C(=O)N2CCC[C@H]2C(=O)N1 ([Mpa][hArg]GDWPC-NH2; disulfide 1-7)
inactive: Potency [1] | Potency [2] | Potency [3] | Potency [4] | Potency [5] | outcome [6] | outcome [7] | outcome [9] | outcome [20] | outcome [18] | outcome [11] | outcome [12] | outcome [13] | Potency [14] | outcome [16] | outcome [17]

CC(C)CO
inactive: Potency [1] | Potency [2] | Potency [3] | Potency [4] | Potency [5] | outcome [6] | outcome [7] | outcome [9] | Potency [10] | outcome [18] | outcome [11] | outcome [12] | outcome [13] | Potency [14] | Potency [19] | outcome [16] | outcome [17]

OC1OCCOC1O (stereo not drawn)
inactive: Potency [1] | Potency [2] | Potency [3] | Potency [4] | Potency [5] | outcome [6] | outcome [7] | outcome [9] | Potency [10] | outcome [11] | outcome [12] | outcome [13] | Potency [14] | outcome [16] | outcome [17]

Cc1c(Cl)cccc1Cl
inactive: Potency [1] | Potency [2] | Potency [3] | Potency [4] | Potency [5] | outcome [6] | outcome [7] | outcome [9] | Potency [10] | outcome [11] | outcome [12] | outcome [13] | Potency [14] | Potency [19] | Potency [15] | outcome [16] | outcome [17]

CCCCSCCCC
inactive: Potency [1] | Potency [2] | Potency [3] | Potency [4] | Potency [5] | outcome [6] | outcome [7] | Potency [10] | outcome [18] | outcome [11] | outcome [12] | outcome [13] | Potency [14] | Potency [19] | Potency [15] | outcome [16]

Cc1ccccc1C(N)=O
inactive: Potency [1] | Potency [2] | Potency [3] | Potency [4] | Potency [5] | outcome [6] | outcome [9] | Potency [10] | outcome [18] | outcome [11] | outcome [12] | Potency [14] | Potency [15] | outcome [16] | outcome [17]

O=C1NC(c2ccccc2)(c2ccccc2)C(=O)N1COP(=O)(O)O
inactive: Potency [1] | Potency [2] | Potency [3] | Potency [4] | Potency [5] | outcome [7] | Potency [8] | Potency [10] | outcome [18] | outcome [11] | outcome [12] | outcome [13] | Potency [14] | outcome [16] | outcome [17]

OCC(O)CN1CCN(c2ccccc2)CC1 (stereo not drawn)
inactive: Potency [1] | Potency [2] | Potency [3] | Potency [4] | Potency [5] | outcome [6] | outcome [7] | outcome [20] | Potency [10] | outcome [18] | outcome [11] | outcome [12] | outcome [13] | Potency [14] | outcome [16] | outcome [17]

C=C(C)[C@@H]1CC=C(C)CC1
inactive: Potency [1] | Potency [2] | Potency [3] | Potency [4] | Potency [5] | outcome [6] | outcome [7] | outcome [9] | Potency [10] | outcome [18] | outcome [12] | outcome [13] | Potency [14] | outcome [16] | outcome [17]

c1ccc2c(CC3=NCCN3)cccc2c1
inactive: Potency [1] | Potency [2] | Potency [3] | Potency [4] | Potency [5] | outcome [6] | outcome [7] | outcome [20] | outcome [18] | outcome [11] | outcome [12] | Potency [14] | outcome [16] | outcome [17]

COC(=O)c1cccc(Cl)c1
inactive: Potency [1] | Potency [2] | Potency [3] | Potency [4] | Potency [5] | outcome [6] | outcome [9] | Potency [10] | outcome [18] | outcome [11] | outcome [13] | Potency [14] | Potency [19] | Potency [15] | outcome [16] | outcome [17]

O=C(O)CNC(=O)CNC(=O)CNC(=O)CSC(=O)c1ccccc1
inactive: Potency [1] | Potency [2] | Potency [3] | Potency [4] | Potency [5] | outcome [7] | outcome [9] | PLD induction [20] 1.13% [at 7.66 µM] | Potency [10] | outcome [18] | outcome [11] | outcome [12] | outcome [13] | Potency [14] | Potency [19] | outcome [16] | outcome [17]
